Compounds with a hit are over-represented: about 18% of the library has one in this group of screens.
IL-1B inflam inh – inhibitors of inflammasome signaling (IL-1 beta secretion) | 4.7% of 360,000 active | AID 743279 | activity change, % at 57.5 µM | THP-1 LPS/ATP IL-1B secretion, AlphaLISA, 16 h; stronger effect = lower value; in the data active = activity change below about -50%; inconclusive = mostly about -30% to -49%
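Secreted IL-1B measured by AlphaLISA bead assay after 16 h compound exposure of THP-1 cells; compounds (final up to 57.5 uM) added 1 h before LPS (250 ng/mL) and ATP (1.25 mM) stimulation; lower signal means less secretion.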
DT40 TDP1 CPT – growth inhibition of DT40 Tdp1-/-;hTDP1 cells with camptothecin (screen for TDP1 inhibitors); 12% of 420,000 active; chicken DT40 Tdp1-/-;hTDP1 cells + 20 nM CPT, ATP luminescence, 48 h; Potency, µM (titrated, usually from 46.2 µM), without a hit: top-dose activity change, negative = growth inhibition, hits mostly inhibitors; note: potency is the fitted concentration of half-maximal effect; nearly all actives have a fitted effect of over 55% in size
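Cell growth measured by CellTiter-Glo luminescence after a minimum 48 h, 37 C compound exposure with 20 nM CPT in Tdp1-knockout DT40 cells stably expressing hTDP1, seeded 400/well; qHTS titration format.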
LDHA inh – LDHA (human) enzyme inhibition; P00338; purified LDHA, NADH/diaphorase-resazurin fluorescence; stronger effect = lower value; activity change, % (values are at about 110 or 230 µM); 0.15% of 480,000 active; AID 1347041; in the data active = activity change below about -30%; inconclusive = mostly about -25% to -30%;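 note: plate controls were DMSO wells for no effect and wells without enzyme for full effect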
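Human LDH5 (2 nM) was incubated with 0.06 mM NADH and 0.2 mM pyruvate for 5 min at room temperature in Tris pH 7.4. Remaining NADH was coupled through diaphorase/resazurin, and resorufin fluorescence was read at 0 and 20 min.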
DT40 TDP1 no CPT – qHTS for Inhibitors of human tyrosyl-DNA phosphodiesterase 1 (TDP1): qHTS in cells in absence of CPT | 15% of 420,000 active | AID 686978, 2013 | Potency, µM (doses to about 46.2 µM), for the others: at the top dose activity change, negative = growth inhibition, hits mostly inhibitors | DT40 Tdp1-/- hTDP1 cells, no CPT, ATP luminescence, 48 h; note: potency is the fitted concentration of half-maximal effect; nearly all actives have a fitted effect of over 55% in size
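Chicken DT40 Tdp1-/- cells stably complemented with human TDP1 were seeded at 400 cells/well with DMSO in place of 20 nM camptothecin. After compound pinning, cells grew at least 48 hr at 37 °C; viability read by CellTiter-Glo luminescence.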
RORg inh – ROR gamma (mouse) transcription inhibition | Drosophila S2 Gal4-RORgamma UAS-luciferase reporter, 20 h | 5.4% of 310,000 active | Potency, µM (top dose mostly 53.6 µM), for the others: at the top dose activity change, negative = inhibition, actives largely listed as inhibitors | AID 2551; note: potency is the fitted concentration of half-maximal effect; nearly all actives have a fitted effect of over 60% in size
Target sequence (P51450 whole entry, looked up, the tested form may be a part): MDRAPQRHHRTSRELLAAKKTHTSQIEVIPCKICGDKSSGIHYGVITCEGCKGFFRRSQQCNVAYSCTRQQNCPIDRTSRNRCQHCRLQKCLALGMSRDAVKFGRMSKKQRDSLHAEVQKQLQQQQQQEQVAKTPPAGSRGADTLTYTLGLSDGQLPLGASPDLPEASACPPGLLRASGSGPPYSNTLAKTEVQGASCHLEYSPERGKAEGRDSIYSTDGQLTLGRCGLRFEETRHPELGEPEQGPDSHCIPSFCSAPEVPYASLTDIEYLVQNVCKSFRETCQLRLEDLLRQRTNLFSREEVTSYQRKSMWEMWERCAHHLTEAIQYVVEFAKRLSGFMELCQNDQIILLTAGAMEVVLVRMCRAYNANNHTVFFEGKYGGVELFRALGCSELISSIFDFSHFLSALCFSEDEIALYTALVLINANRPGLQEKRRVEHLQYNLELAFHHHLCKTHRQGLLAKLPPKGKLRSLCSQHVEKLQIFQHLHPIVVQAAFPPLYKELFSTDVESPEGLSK
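Using a luciferase readout, inhibitors were identified by reduced reporter activity in Drosophila cells coexpressing a copper-inducible Gal4–ROR gamma fusion and UAS-driven Photinus luciferase, incubated 20 hr after 700 uM copper sulfate.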
VP16 counter – Gal4-VP16 reporter inhibition counter-screen | Drosophila S2 Gal4-VP16 UAS-luciferase, luminescence, 20 h | Potency, µM (titrated, usually from 53.6 µM), for the others: top-dose activity, negative = inhibition, actives largely listed as inhibitors | 3.5% of 310,000 active | AID 2546;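 note: Gal4-VP16 expression switched on by copper sulfate through the metallothionein promoter; potency is the fitted concentration of half-maximal effect; nearly all actives have a fitted effect of over 50% in size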
* = called active by the depositor. Unless noted, calls come from the whole dose curve; as a rule, active = well fitted curve in the direction sought with a large enough effect; inconclusive = small, poorly fitted or top-dose-only effect, or another doubt; inactive = no such curve, though single readings can be large; an effect the other way counts as inactive or inconclusive. Unless noted, % is set by controls: 0 for no effect and ±100 for the full control effect.

Results for CC1(C(=O)NCCC#N)CCN1C(=O)Cc1ccc(-c2ccccc2)cc1 (configuration not stated) ?
IL-1B inflam inh: 21; DT40 TDP1 CPT: inconclusive; LDHA inh: -10; DT40 TDP1 no CPT: inconclusive

Results for O=C(CSc1nc2ccccc2n1Cc1cccc(F)c1)N1CCN(c2ccc(F)cc2)CC1 ?
DT40 TDP1 CPT: inconclusive; LDHA inh: -3; DT40 TDP1 no CPT: inconclusive

Results for CCc1ccc2oc(C(=O)N3CCN(c4ccccc4OC)CC3)cc(=O)c2c1 ?
IL-1B inflam inh: -15; DT40 TDP1 CPT: 5.2µM*; LDHA inh: -4; DT40 TDP1 no CPT: 9.2µM*; RORg inh: 37%; VP16 counter: -3%

How did CC(C)CN(CC(=O)NC(C)(C#N)C1CC1)C1CC1 (configuration not stated) do in these assays?
LDHA inh: 2

Results for COc1ccc(C2(c3ccc(OC)cc3)NC(=O)N(CC(=O)N(C)C3CCC(C)CC3)C2=O)cc1 (configuration not stated) ?
IL-1B inflam inh: -56*; DT40 TDP1 CPT: -27%; LDHA inh: -5; DT40 TDP1 no CPT: -14%

What do the screens show for `Cc1ccc(C(=O)NNC(=S)NC(=O)COc2ccccc2)cc1`?
IL-1B inflam inh: 33; DT40 TDP1 CPT: 15µM*; LDHA inh: -3; DT40 TDP1 no CPT: 6.5µM*; RORg inh: inconclusive; VP16 counter: -20%

How did CC(C)(C)NC(=O)c1ccc2c(c1)N(CC(=O)N1CCCC1)C(=O)C(C)(C)O2 do in these assays?
IL-1B inflam inh: -8; DT40 TDP1 CPT: -7%; LDHA inh: -9; DT40 TDP1 no CPT: 7%; RORg inh: 0.63µM*; VP16 counter: 16%

Results for CC(C)CCNC(=O)Cc1ccc(NC(=O)N2CCCCc3ccccc32)cc1 ?
DT40 TDP1 CPT: -24%; LDHA inh: 0; DT40 TDP1 no CPT: inconclusive

How did C=CCc1c(C)nc(SC)nc1Nc1ccc(C(C)=O)cc1 do in these assays?
IL-1B inflam inh: -23; DT40 TDP1 CPT: 16µM*; LDHA inh: -1; DT40 TDP1 no CPT: 21µM*; RORg inh: -7%; VP16 counter: 10%

How did CCOc1ccc2cc(/C(=N/O)C3CCCCC3)ccc2c1 do in these assays?
LDHA inh: -4

What do the screens show for `CN1CCN(c2ncnc3c2c(-c2ccccc2)cn3-c2cccc(Cl)c2)CC1`?
LDHA inh: 2

Results for CC1(C)N=C(N)N=C(N)N1c1ccc(Oc2ccc(Cl)cc2)c(Cl)c1 ?
IL-1B inflam inh: -86*; DT40 TDP1 CPT: 2.6µM*; LDHA inh: 0; DT40 TDP1 no CPT: 1.5µM*; RORg inh: 18%; VP16 counter: -10%

What do the screens show for `COc1ccc(C=O)cc1CN1CCCCCC1`?
LDHA inh: 2

What do the screens show for `CO[C@@H]1CN(C)C(=O)c2cc(NC(=O)NC3CCCCC3)ccc2OC[C@@H](C)N(CCc2ccccc2)C[C@@H]1C`?
IL-1B inflam inh: -6; DT40 TDP1 CPT: 16µM*; LDHA inh: -3; DT40 TDP1 no CPT: inconclusive

How did CCn1cc2nc(SCC(=O)Nc3ccc(C)cc3C)n(Cc3ccc(C)cc3)c(=O)c2n1 do in these assays?
DT40 TDP1 CPT: 3.7µM*; LDHA inh: 0; DT40 TDP1 no CPT: 5.2µM*

What do the screens show for `CC(C)c1ccc2cc(C(=O)NCC3CCS(=O)(=O)C3)[nH]c2c1` (configuration not stated)?
LDHA inh: -21

Results for CN(C)CCSc1ccc2c(c1)OCCCO2 ?
LDHA inh: 7

Results for O=c1c2cnc3ncnn3c2ccn1-c1cc(Cl)ccc1Cl ?
LDHA inh: -2

What do the screens show for `N=C(N)SCCSc1cc(Cl)ccc1Cl`?
LDHA inh: 1

What do the screens show for `CCC(C)N(C)Cc1cccc(C2(O)CCN(S(=O)(=O)c3ccc(F)c(C)c3)CC2)c1` (configuration not stated)?
IL-1B inflam inh: -23; DT40 TDP1 CPT: 18µM*; LDHA inh: -3; DT40 TDP1 no CPT: 18µM*; RORg inh: 0%; VP16 counter: -25%

How did COc1ccc(-c2coc3cc(OC(=O)C(C)(C)C)ccc3c2=O)cc1OC do in these assays?
LDHA inh: 0

How did Cc1cccc(C)c1NC(=O)CN(C)C(=O)Cc1csc(-c2cccc(Br)c2)n1 do in these assays?
LDHA inh: -8

What do the screens show for `N#CC(C(=O)/C=C/c1ccccc1)C(=O)NC1CCCCC1` (configuration not stated)?
LDHA inh: 7

How did COc1cccc(C(=O)COc2ccc(F)cc2Cl)c1 do in these assays?
LDHA inh: 12

Results for Cc1ccc(N(Cc2cccs2)C(=O)c2ccccc2[N+](=O)[O-])cc1 ?
DT40 TDP1 CPT: 15µM*; LDHA inh: 5; DT40 TDP1 no CPT: 9.2µM*

Results for CCN(CC)C(=O)C(C)N(C#N)c1nc(Cl)nc(N(C)C)n1 (configuration not stated) ?
IL-1B inflam inh: -98*; DT40 TDP1 CPT: 3%; LDHA inh: -12; DT40 TDP1 no CPT: 10%; RORg inh: -18%; VP16 counter: 1%

Results for COc1cc(O)c(C=NN2C(=O)CSC2=S)c(OC)c1 ?
IL-1B inflam inh: 34; DT40 TDP1 CPT: 21µM*; LDHA inh: 4; DT40 TDP1 no CPT: 23µM*

How did CCCCN(C)c1c(C)nc2ccc(C(=O)NCc3ccc4c(c3)OCO4)cn12 do in these assays?
IL-1B inflam inh: -12; DT40 TDP1 CPT: inconclusive; LDHA inh: -2; DT40 TDP1 no CPT: 23µM*

Results for COc1cc(NC(=O)C2=C(C)OCCS2)c(Cl)cc1C(=O)NCCN(C)C ?
IL-1B inflam inh: -83*; DT40 TDP1 CPT: -4%; LDHA inh: -2; DT40 TDP1 no CPT: -22%; RORg inh: 7%; VP16 counter: 0%

Screening results deposited in PubChem BioAssay by National Center for Advancing Translational Sciences (NCATS).
